Reference: PMC5515408, “Sequence-specific DNA binding by MYC/MAX to low-affinity non-E-box motifs”
Over roughly 4,500 sequences, “log2 normalized fluorescence” has its median near -0.34; the highest 2% begin near 3.3. The sample holds the highest values, similar sequences and a random draw of the others, so the mix is not that of the screen.

biological target: MAX:MAX (p21) (human, UniProt P61244-2 1-151); assay: protein-binding microarray (anti-MAX antibody); PBM: 15 mM Tris-HCl pH 7.5, 100 mM KCl, 0.075% NP40, 7.5 mM beta-mercaptoethanol, 375 ng/ul BSA, 8 ng/ul poly(dA-dT):(dA-dT), 550 ng complex, 60 min, room tempe; high values mean tight binding; conditions: protein: recombinant; tags: 6xHis; chain copies: 2; label: 3' end of printed strand (linker) attached to glass slide; dsDNA, one strand shown
Method in brief: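 For each of ~5000 unique double-stranded 12-nt sequences, spotted in triplicate on a custom Agilent glass array, binding of His-tagged human MYC:MAX or MAX:MAX dimers is reported as log2 normalized fluorescence. The dimers (550 ng, E. coli-expressed) were incubated for 60 min at room temperature in Tris-KCl buffer, pH 7.5, with NP40, BSA and poly(dA-dT) competitor. Detection used anti-MAX and secondary antibodies with a 543 nm scan.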

Sequence of MAX:MAX (p21) (P61244 other isoform, or with tags, fused parts or gaps): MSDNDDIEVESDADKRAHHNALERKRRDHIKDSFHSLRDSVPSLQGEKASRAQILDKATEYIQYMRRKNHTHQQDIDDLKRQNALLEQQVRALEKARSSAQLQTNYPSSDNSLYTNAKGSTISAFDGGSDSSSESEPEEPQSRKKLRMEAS

Sequence	binding signal
CCGGCTGACGTACAGTATTAATAGCTAAGATTACTATATCGACG	-0.0346 log2 normalized fluorescence
CCGGCTGACTCCGCGTATTAATAGCTAAGATTACTATATCGACG	-0.516 log2 normalized fluorescence
CCGGCTGACACGTGTCTTTAATAGCTAAGATTACTATATCGACG	3.41 log2 normalized fluorescence
CCGGCTGATGTCCAGTATTAATAGCTAAGATTACTATATCGACG	-0.249 log2 normalized fluorescence
CCGGCCTCCACGTGGTATTAATAGCTAAGATTACTATATCGACG	2.94 log2 normalized fluorescence
CCGGCTGTCACGTGGTATTAATAGCTAAGATTACTATATCGACG	3.12 log2 normalized fluorescence
CCGGCTCCCACCTGGTATTAATAGCTAAGATTACTATATCGACG	2.61 log2 normalized fluorescence
CCGGCCGCGACGTGGTATTAATAGCTAAGATTACTATATCGACG	2.79 log2 normalized fluorescence
CCGGCTGACGCAGGGTATTAATAGCTAAGATTACTATATCGACG	-0.104 log2 normalized fluorescence
CCGGCTGACACGTGCGATTAATAGCTAAGATTACTATATCGACG	3.02 log2 normalized fluorescence
CCGGCTGAACCCAGGTATTAATAGCTAAGATTACTATATCGACG	-0.34 log2 normalized fluorescence
CCGGCTGAGGGTGCGTATTAATAGCTAAGATTACTATATCGACG	0.326 log2 normalized fluorescence
CCGGCTGACACGTGCTATTAATAGCTAAGATTACTATATCGACG	3.17 log2 normalized fluorescence
CCGGCTGAGCAGGAGTATTAATAGCTAAGATTACTATATCGACG	-0.201 log2 normalized fluorescence
CCGGCTGCCACGTGATATTAATAGCTAAGATTACTATATCGACG	3.13 log2 normalized fluorescence
CCGGCGCAAACGTGGTATTAATAGCTAAGATTACTATATCGACG	2.98 log2 normalized fluorescence
CCGGCTGATCACGTGTATTAATAGCTAAGATTACTATATCGACG	3.48 log2 normalized fluorescence
CCGGCTGGCGCATGGTATTAATAGCTAAGATTACTATATCGACG	3.17 log2 normalized fluorescence
CCGGCTGACACGTGAGCTTAATAGCTAAGATTACTATATCGACG	3.09 log2 normalized fluorescence

Sequence	binding signal
CCGGCTGAACGTTGGTATTAATAGCTAAGATTACTATATCGACG	0.152 log2 normalized fluorescence
CCGGCTGACACGTGTGCTTAATAGCTAAGATTACTATATCGACG	3.4 log2 normalized fluorescence
CCGGCCGACACGTGATATTAATAGCTAAGATTACTATATCGACG	3.43 log2 normalized fluorescence
CCGGCTGAAGAGTGGTATTAATAGCTAAGATTACTATATCGACG	0.0783 log2 normalized fluorescence
CCGGCTGAGTGGCTGTATTAATAGCTAAGATTACTATATCGACG	0.1 log2 normalized fluorescence
CCGGCTGAGAGCGTGTATTAATAGCTAAGATTACTATATCGACG	2.11 log2 normalized fluorescence
CCGGCTTGCACGTGGTATTAATAGCTAAGATTACTATATCGACG	3.31 log2 normalized fluorescence
CCGGCTGACACGCGGTATTAATAGCTAAGATTACTATATCGACG	3.1 log2 normalized fluorescence
CCGGCTTTCACGTGGTATTAATAGCTAAGATTACTATATCGACG	3.41 log2 normalized fluorescence
CCGGCTGACACGTGCGCTTAATAGCTAAGATTACTATATCGACG	3.16 log2 normalized fluorescence
CCGGCCGACACGTGGGCTTAATAGCTAAGATTACTATATCGACG	3.29 log2 normalized fluorescence
CCGGCTAATACGTGGTATTAATAGCTAAGATTACTATATCGACG	1.49 log2 normalized fluorescence
CCGGCCGCCACGTGGTATTAATAGCTAAGATTACTATATCGACG	3.32 log2 normalized fluorescence
CCGGCTGATATTGCGTATTAATAGCTAAGATTACTATATCGACG	-0.611 log2 normalized fluorescence
CCGGCTGAGGGAGCGTATTAATAGCTAAGATTACTATATCGACG	-0.434 log2 normalized fluorescence
CCGGCTCCCACGTGGTATTAATAGCTAAGATTACTATATCGACG	3.4 log2 normalized fluorescence
CCGGCTGGCACCTGGTATTAATAGCTAAGATTACTATATCGACG	1.88 log2 normalized fluorescence
CCGGCTGAGAGCCTGTATTAATAGCTAAGATTACTATATCGACG	-0.287 log2 normalized fluorescence
CCGGCAGACACGCGATATTAATAGCTAAGATTACTATATCGACG	2.93 log2 normalized fluorescence

Sequence	binding signal
CCGGCTGACACGGCTTATTAATAGCTAAGATTACTATATCGACG	0.66 log2 normalized fluorescence
CCGGCTGACACTTGGTTTTAATAGCTAAGATTACTATATCGACG	0.395 log2 normalized fluorescence
CCGGCTGACAAGTTGTATTAATAGCTAAGATTACTATATCGACG	-0.304 log2 normalized fluorescence
CCGGCTGGCACGAGGTTTTAATAGCTAAGATTACTATATCGACG	3.28 log2 normalized fluorescence
CCGGCTGACATGTGGCCTTAATAGCTAAGATTACTATATCGACG	2.99 log2 normalized fluorescence
CCGGCTGAGGCGTCGTATTAATAGCTAAGATTACTATATCGACG	-0.641 log2 normalized fluorescence
CCGGCTGACACGTGCGTTTAATAGCTAAGATTACTATATCGACG	3.25 log2 normalized fluorescence
CCGGCTATCACGTGGGATTAATAGCTAAGATTACTATATCGACG	3.05 log2 normalized fluorescence
CCGGCCGACACGTGGAATTAATAGCTAAGATTACTATATCGACG	3.32 log2 normalized fluorescence
CCGGCTGACTAGGCGTATTAATAGCTAAGATTACTATATCGACG	-0.638 log2 normalized fluorescence
CCGGCTGATAGTGGGTATTAATAGCTAAGATTACTATATCGACG	-0.372 log2 normalized fluorescence
CCGGCTTACACGTGTTATTAATAGCTAAGATTACTATATCGACG	3.4 log2 normalized fluorescence
CCGGCTGCCATGTGGTTTTAATAGCTAAGATTACTATATCGACG	3.15 log2 normalized fluorescence
CCGGCTGACACGTGGTTTTAATAGCTAAGATTACTATATCGACG	3.37 log2 normalized fluorescence
CCGGCTGACATGTGGTTTTAATAGCTAAGATTACTATATCGACG	2.98 log2 normalized fluorescence
CCGGCTGAGGCCATGTATTAATAGCTAAGATTACTATATCGACG	0.0723 log2 normalized fluorescence
CCGGCTGACGTGTCGTATTAATAGCTAAGATTACTATATCGACG	1.07 log2 normalized fluorescence
CCGGCCGCCACGTAGTATTAATAGCTAAGATTACTATATCGACG	1.58 log2 normalized fluorescence
CCGGCTGAATAAGCGTATTAATAGCTAAGATTACTATATCGACG	-0.651 log2 normalized fluorescence
